# “And” between values parts separate entries of the source, which are not always exact repeats. Identical values can stand only once. Compounds without any hit were thinned out: in the full panel of roughly 79,000, 15% have a hit. A structure can be active in one record and inactive in another. The source made the active and inactive calls. No stated cut-off is given here; in the data, active means growth inhibition above about 70%; inactive means the rest.
# How the values were obtained:
# [1] = NCI Yeast Anticancer Drug Screen. Data for the rad52 strain (AID 147);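 further: 0% = growth of vehicle-treated control cultures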; settings: S. cerevisiae rad52 mutant growth inhibition, stronger effect = higher value
# Method in brief: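 Read-out: growth inhibition versus vehicle-treated controls. Cells were a DNA repair-deficient yeast strain treated with compounds.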
# [2] = NCI Yeast Anticancer Drug Screen. Data for the wt1 strain (AID 149);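 further: 0% = growth of vehicle-treated wt1 cultures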; settings: S. cerevisiae wt1 strain (SPY 50644) growth inhibition, stronger effect = higher value
# Method in brief: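 Readout: yeast growth inhibition, normalised to vehicle controls, in the wt1 strain exposed to test compounds.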
# [3] = NCI Yeast Anticancer Drug Screen. Data for the rad50EPP+ strain (AID 151);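 further: 0% = growth of vehicle-treated control cultures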; settings: S. cerevisiae rad50 mutant strain, stronger effect = higher value
# Method in brief: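 Growth inhibition read against vehicle controls in rad50EPP+ yeast, a strain altered in DNA damage repair, after compound exposure.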
# [4] = NCI Yeast Anticancer Drug Screen. Data for the mgt1 strain (AID 153); settings: S. cerevisiae mgt1 mutant growth inhibition, stronger effect = higher value
# Method in brief: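 mgt1 yeast grown with test compound; read-out is growth inhibition versus vehicle-treated cultures.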
# [5] = NCI Yeast Anticancer Drug Screen. Data for the rad50 strain (AID 155);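 further: 0% = growth of vehicle-only cultures of the same strain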; settings: S. cerevisiae rad50 strain growth inhibition, stronger effect = higher value
# Method in brief: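 Compounds were tested on a yeast strain with an engineered DNA damage repair alteration; the reported value is growth inhibition normalised to vehicle treatment.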
# [6] = NCI Yeast Anticancer Drug Screen. Data for the mec2-1 strain (AID 157); settings: S. cerevisiae mec2-1 strain, stronger effect = higher value
# Method in brief: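 Yeast mec2-1 mutant treated with compound. Readout: growth inhibition vs vehicle controls.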
# [7] = NCI Yeast Anticancer Drug Screen. Data for the rad14 strain (AID 159);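 further: 0% = growth of vehicle-treated control cultures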; settings: S. cerevisiae rad14 strain growth inhibition, stronger effect = higher value
# Method in brief: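 Compound-treated yeast with a defined DNA-repair lesion; growth inhibition normalised to vehicle-treated cultures.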
# [8] = NCI Yeast Anticancer Drug Screen. Data for the sgs1 mgt1 strain (AID 161);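 further: 0% = growth of cultures given vehicle only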; settings: S. cerevisiae sgs1 mgt1 strain, stronger effect = higher value
# Method in brief: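 Genetically altered yeast, compound exposure, growth inhibition relative to vehicle.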
# [9] = NCI Yeast Anticancer Drug Screen. Data for the CLN2oe strain (AID 163);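 further: 0% = growth of vehicle-only control cultures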; settings: S. cerevisiae CLN2oe strain, stronger effect = higher value
# Method in brief: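 Read-out: yeast growth inhibition, expressed relative to vehicle-only controls. The strain bears an engineered cell-cycle alteration.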
# [10] = NCI Yeast Anticancer Drug Screen. Data for the cln2 rad14 strain (AID 165);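 further: 0% = growth equal to vehicle treated cultures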; settings: S. cerevisiae cln2 rad14 strain, stronger effect = higher value
# Method in brief: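 cln2 rad14 yeast strain; compound exposure; growth inhibition read vs vehicle controls.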
# [11] = NCI Yeast Anticancer Drug Screen. Data for the bub3 strain (AID 167); settings: S. cerevisiae bub3 mutant strain, stronger effect = higher value
# Method in brief: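 Growth of a checkpoint-deficient yeast mutant is measured after compound exposure. Values represent inhibition relative to vehicle.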
# [12] = NCI Yeast Anticancer Drug Screen. Data for the wt2 strain (AID 169);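 further: 0% = growth of vehicle-treated yeast cultures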; settings: S. cerevisiae wt2 strain growth inhibition, stronger effect = higher value
# Method in brief: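 Read-out: growth inhibition versus vehicle-treated control cultures after compound exposure of the yeast strain.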
# [13] = NCI Yeast Anticancer Drug Screen. Data for the mlh1 strain (AID 171);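 further: 0% = growth of vehicle-treated control cultures of the same strain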; settings: S. cerevisiae mlh1 strain growth inhibition, stronger effect = higher value
# Method in brief: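 Read-out: growth inhibition versus vehicle controls. Strain: engineered yeast with a defined DNA repair or cell cycle defect, compound-treated.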
# [14] = NCI Yeast Anticancer Drug Screen. Data for the sgs1 strain (AID 173);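 further: 0% = growth of vehicle-only control cultures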; settings: S. cerevisiae sgs1 mutant, stronger effect = higher value
# Method in brief: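 Read-out: yeast growth inhibition relative to vehicle controls, following compound exposure of a strain with a defined DNA repair/cell cycle alteration.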
# [15] = NCI Yeast Anticancer Drug Screen. Data for the mlh1 rad18 strain (AID 175); settings: S. cerevisiae mlh1 rad18 strain growth inhibition, stronger effect = higher value
# Method in brief: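 Yeast w/ defined DNA-repair lesions; compound exposure; growth vs vehicle controls → % inhibition.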
# [16] = NCI Yeast Anticancer Drug Screen. Data for the rad18 strain (AID 177); settings: S. cerevisiae rad18 mutant growth inhibition, stronger effect = higher value
# Method in brief: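 Readout: growth inhibition vs vehicle controls. Cells: genetically altered yeast strain, DNA repair defect.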
# [17] = at 5.0 µM (retest, dose inferred, filed as 0.5)
# [18] = at 50.0 µM (retest, dose inferred, filed as 5.0)
smiles,measurement,setting,value
COc1ccc2c(c1)n([O-])c1ccccc1[n+]2=O,growth inhibition,[1]; at 1.2 µM,16% (inactive)
same,growth inhibition,[1]; at 3.7 µM,48% (inactive)
same,growth inhibition,[1]; at 11.0 µM,86% (active)
same,growth inhibition,[1]; at 33.0 µM,95% (active)
same,growth inhibition,[1]; at 100.0 µM,97% (active)
same,growth inhibition,[2]; at 1.2 µM,0% (inactive)
same,growth inhibition,[2]; at 3.7 µM,2% (inactive)
same,growth inhibition,[2]; at 11.0 µM,9% (inactive)
same,growth inhibition,[2]; at 33.0 µM,24% (inactive)
same,growth inhibition,[2]; at 100.0 µM,69% (inactive)
same,growth inhibition,[3]; at 1.2 µM,34% (inactive)
same,growth inhibition,[3]; at 3.7 µM,72% (active)
same,growth inhibition,[3]; at 11.0 µM,93% (active)
same,growth inhibition,[3]; at 33.0 µM,97% (active)
same,growth inhibition,[3]; at 100.0 µM,98% (active)
same,growth inhibition,[4]; at 1.2 µM,-1% (inactive)
same,growth inhibition,[4]; at 3.7 µM,2% (inactive)
same,growth inhibition,[4]; at 11.0 µM,9% (inactive)
same,growth inhibition,[4]; at 33.0 µM,33% (inactive)
same,growth inhibition,[4]; at 100.0 µM,88% (active)
same,growth inhibition,[5]; at 1.2 µM,18% (inactive)
same,growth inhibition,[5]; at 3.7 µM,33% (inactive)
same,growth inhibition,[5]; [17],66% (inactive) and 91% (active)
same,growth inhibition,[5]; at 11.0 µM,91% (active)
same,growth inhibition,[5]; at 33.0 µM,95% (active)
same,growth inhibition,[5]; [18],95% (active) and 98% (active)
same,growth inhibition,[5]; at 50.0 µM,-18.6% (inactive)
same,growth inhibition,[5]; at 100.0 µM,98% (active)
same,growth inhibition,[6]; at 1.2 µM,3% (inactive)
same,growth inhibition,[6]; at 3.7 µM,7% (inactive)
same,growth inhibition,[6]; [17],15% (inactive) and 27% (inactive)
same,growth inhibition,[6]; at 11.0 µM,19% (inactive)
same,growth inhibition,[6]; at 33.0 µM,50% (inactive)
same,growth inhibition,[6]; [18],75% (active) and 99% (active)
same,growth inhibition,[6]; at 50.0 µM,50.2% (inactive)
same,growth inhibition,[6]; at 100.0 µM,93% (active)
same,growth inhibition,[7]; at 1.2 µM,6% (inactive)
same,growth inhibition,[7]; at 3.7 µM,12% (inactive)
same,growth inhibition,[7]; at 11.0 µM,25% (inactive)
same,growth inhibition,[7]; at 33.0 µM,56% (inactive)
same,growth inhibition,[7]; at 100.0 µM,95% (active)
same,growth inhibition,[8]; [17],5% (inactive) and 73% (active)
same,growth inhibition,[8]; [18],71% (active) and 99% (active)
same,growth inhibition,[8]; at 50.0 µM,-13.2% (inactive)
same,growth inhibition,[9]; at 1.2 µM,-4% (inactive)
same,growth inhibition,[9]; at 3.7 µM,-7% (inactive)
same,growth inhibition,[9]; at 11.0 µM,-2% (inactive)
same,growth inhibition,[9]; at 33.0 µM,25% (inactive)
same,growth inhibition,[9]; at 100.0 µM,75% (active)
same,growth inhibition,[10]; [17],6% (inactive) and 22% (inactive)
same,growth inhibition,[10]; [18],90% (active) and 97% (active)
same,growth inhibition,[10]; at 50.0 µM,96.3% (active)
same,growth inhibition,[11]; at 1.2 µM,3% (inactive)
same,growth inhibition,[11]; at 3.7 µM,4% (inactive)
same,growth inhibition,[11]; [17],6% (inactive) and 10% (inactive)
same,growth inhibition,[11]; at 11.0 µM,14% (inactive)
same,growth inhibition,[11]; at 33.0 µM,60% (inactive)
same,growth inhibition,[11]; [18],85% (active) and 99% (active)
same,growth inhibition,[11]; at 50.0 µM,95.3% (active)
same,growth inhibition,[11]; at 100.0 µM,91% (active)
same,growth inhibition,[12]; at 1.2 µM,-2% (inactive)
same,growth inhibition,[12]; at 3.7 µM,11% (inactive)
same,growth inhibition,[12]; at 11.0 µM,11% (inactive)
same,growth inhibition,[12]; at 33.0 µM,26% (inactive)
same,growth inhibition,[12]; at 100.0 µM,77% (active)
same,growth inhibition,[13]; at 1.2 µM,0% (inactive)
same,growth inhibition,[13]; at 3.7 µM,3% (inactive)
same,growth inhibition,[13]; at 11.0 µM,12% (inactive)
same,growth inhibition,[13]; at 33.0 µM,38% (inactive)
same,growth inhibition,[13]; at 100.0 µM,90% (active)
same,growth inhibition,[14]; at 1.2 µM,5% (inactive)
same,growth inhibition,[14]; at 3.7 µM,18% (inactive)
same,growth inhibition,[14]; at 11.0 µM,41% (inactive)
same,growth inhibition,[14]; at 33.0 µM,76% (active)
same,growth inhibition,[14]; at 100.0 µM,95% (active)
same,growth inhibition,[15]; [17],17% (inactive) and 81% (active)
same,growth inhibition,[15]; [18],93% (active) and 98% (active)
same,growth inhibition,[15]; at 50.0 µM,6.8% (inactive)
same,growth inhibition,[16]; at 1.2 µM,39% (inactive)
same,growth inhibition,[16]; at 3.7 µM,75% (active)
same,growth inhibition,[16]; at 11.0 µM,93% (active)
same,growth inhibition,[16]; at 33.0 µM,97% (active)
same,growth inhibition,[16]; at 100.0 µM,96% (active)
